Results on 27 compounds are retold here after PubChem BioAssay AID2685 (National Center for Advancing Translational Sciences (NCATS), 2010).

Molecules are shown by their SMILES. In all, about 320,000 compounds went through this assay and about 2,100 (0.66%) were called active. Inconclusive results (about 53%) are left out. The call rests on the fitted dose curve; in most records, active means well fitted inhibition curve with a large enough effect in the signal ratio, with a control signal flat (not every such curve was filed as active); inconclusive means small, poorly fitted or top-dose-only effect, or effect the other way, or a change in a side signal; inactive means flat fitted curve, though single readings scatter; the % refers to the signal ratio. What follows is part of a selection rich in actives, with near analogues and random picks from the rest.
Potency means the concentration at half of the fitted maximal effect.

The experiment can be described thus: qHTS Assay for Lipid Storage Modulators in Drosophila S3 Cells.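 On cell number change: cells counted by Cell Tracker Red CMTPX staining in the red channel.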 On lipid storage change, negative = inhibition: on the % scale 0 is the no-effect control and ±100 the full control effect. The note with it: BODIPY lipid droplet fluorescence, 18-24 h, cells fed with added oleic acid; cell number change: measured here: cell count max response; series mostly up to 46.1 µM; lipid storage change, negative = inhibition: at the top concentration. In outline: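 Drosophila S3 cells loaded with oleic acid (400 uM, as added) and compounds at several concentrations; lipid droplets imaged by 488-nm laser-scanning cytometry, 500–530 nm intensity and object ratio to cell channel. Percent activity normalized to 20 uM Triacsin C.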
For `CC(=O)Nc1cccc(-c2nn[nH]n2)c1`, the “lipid storage change, negative = inhibition” value was 7.27% (inactive) and the cell number change worked out at 9.02%.
In the case of `COc1ccc(S(=O)(=O)N2CCc3ccccc3C2)cc1`, the “lipid storage change, negative = inhibition” value is -6.8% (inactive) and the cell number change was 4.92%.
As to `Cc1ccc(-c2ccc3nnc(SCC(=O)NCC4CCCO4)n3n2)cc1` (configuration not stated), the outcome was inactive and the cell number change is 7.62%.
As to `COc1ccc(CNc2nc(S(=O)(=O)c3ccccc3)c(Cl)s2)cc1OC`, the “lipid storage change, negative = inhibition” value is -3.6% (inactive) and the cell number change was determined as -10.4%.
For `Cc1ccc(-n2nc(C)c3c(C)c(CCC(=O)O)c(C)nc32)cc1C`, the “lipid storage change, negative = inhibition” value is -1.95% (inactive) and the cell number change was found to be 9.26%.
For the compound `CCN1C(=O)[C@@H]2[C@@H](c3ccc(-c4ccc(F)cc4)cc3)N3CCC[C@@]3(C(=O)OC)[C@@H]2C1=O`, the “lipid storage change, negative = inhibition” value was 6.74% (inactive) and the cell number change came to -18.3%.
Consider `CCOC(=O)C1(CC2CC2)CCN(C(=O)c2cc(C3CC3)nc3ccccc23)CC1`, for which the Potency is 25.9 µM (active) and the cell number change was -20.4%.
Regarding `FC(F)(F)c1nnc(-c2ccccc2)nc1N1CCOCC1`, the compound was classed as inactive.
Regarding `CC(=O)N1CCCc2cc(S(=O)(=O)Nc3ccc(C)cc3C)ccc21`, the “lipid storage change, negative = inhibition” value was -5.87% (inactive) and the cell number change is 19.8%.
For the compound `CC(C)N1CCc2c(sc(NC(=O)c3ccc(S(=O)(=O)N(C)CC4CCCO4)cc3)c2C(N)=O)C1` (configuration not stated), the Potency was 7.31 µM (active) and the cell number change was -19.4%.
As to `N#Cc1ccccc1S(=O)(=O)N1CCN(S(=O)(=O)c2ccc(Br)c(C(=O)O)c2)CC1`, the “lipid storage change, negative = inhibition” value was -3.74% (inactive).
On to `Cc1ccc(/C=N/N2CCN(Cc3ccc(Cl)cc3)CC2)o1`, for which the result was inactive and the cell number change came out at -6.6%.
Regarding `O=C(COc1ccccc1[N+](=O)[O-])N/N=C/C=C/c1ccco1`, the “lipid storage change, negative = inhibition” value was -22.2% (inactive) and the cell number change amounted to -6.08%.
For `CC(C)(C)c1ccc(/C=N/NC(=O)c2ccccn2)cc1`, in that order: 13.5% (inactive) and 6.33%.
The matching figures for `CN(C)C(CNC(=O)c1ccc(S(=O)(=O)Nc2ccccc2)cc1)c1ccco1` (configuration not stated): 13% (inactive) and 14.1%.
For `CC(C)c1nnc(NC(=O)C2CCN(C(=O)Nc3ccc(Cl)cc3)CC2)s1`, in that order: 3.85% (inactive) and 5.41%.
Take `O=C(Cc1ccccc1)NNS(=O)(=O)c1ccc([N+](=O)[O-])cc1`: the Potency is 1.46 µM (active) and the cell number change was 0.088%.
On to `O=[N+]([O-])c1cccc(/C=N/NS(=O)(=O)c2ccccc2)c1`, for which the “lipid storage change, negative = inhibition” value was -12.4% (inactive) and the cell number change is -12.3%.
For the compound `O=C(CC1C(=O)NCCN1Cc1c(F)cccc1Cl)NCCCn1ccnc1` (configuration not stated), the “lipid storage change, negative = inhibition” value was 8.58% (inactive) and the cell number change stood at 8.35%.
The matching figures for `COc1ccc2cc3cc(C(=O)NCCN4CCN(c5ccccc5F)CC4)oc3nc2c1`: -20.3% (inactive) and -11.8%.
On to `CCOCCCNC(=O)C1CCCN1C(=O)NC1CCCCC1` (configuration not stated), for which the Potency is 20.6 µM (active) and the cell number change is -3.91%.
Take `COc1ccc(CCNc2ncnc3c2c(C)c(C)n3CCO)cc1OC`: the outcome was inactive and the cell number change was -9.63%.
Consider `COC(CNC(=O)c1ccc(N2CCc3ccccc32)c([N+](=O)[O-])c1)OC`, for which the Potency was 20.6 µM (active) and the cell number change is -26.9%.
`NC(=O)CS(=O)(=O)c1ccc(Cl)cc1`: the “lipid storage change, negative = inhibition” value was -4.86% (inactive) and the cell number change worked out at 0.328%.
With `CC(C)CNC(=O)CN1C(=O)NC2(CCCc3ccccc32)C1=O` (configuration not stated), the “lipid storage change, negative = inhibition” value is -4.01% (inactive) and the cell number change was 7.92%.
For `CCCCn1c(-c2ccc(OC)cc2)nc2c(=O)n(C)c(=O)[nH]c21`, in that order: 4.44% (inactive) and 12.4%.
Regarding `COC(=O)C1=C(C)N(Cc2ccccc2)C(=NCc2ccccc2)N[C@H]1c1cccc(F)c1`, the “lipid storage change, negative = inhibition” value was -22.4% (inactive) and the cell number change was -6.29%.
